Measurements from PubChem BioAssay (EPA / NIEHS).
The source made the active and inactive calls. Rule for the calls: active = hit-call score of the fitted dose curve at least 0.9, where 1 is the maximum; inactive = score below 0.9.

Columns and labels:
[1] = APR_HepG2_P-H2AX_72hr: Apredica 72-hour HepG2 Assay for H2AX Phosphorylation (AID 2282916); settings: imaging, actives raise or lower the signal;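 note: phospho-histone H2A.x immunostain intensity per cell marking DNA damage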
In short: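 Phospho-H2A.x imaging endpoint in HepG2 after 72 hr compound exposure (0.39–200 uM, duplicate wells). Activity derived by bidirectional curve fitting with DMSO as baseline.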

[2] = APR_HepG2_MitoMembPot_72hr: Apredica 72-hour HepG2 Assay for Mitochondrial Membrane Potential (AID 2282917); settings: imaging, actives raise or lower the signal
In short: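 HepG2 cells exposed 72 h to compounds at 0.39–200 uM (0.5% v/v DMSO, duplicates); MitoTracker Red CMXRos 250 nM loaded 30 min before 3.7% formaldehyde fixation, imaged by HCS fluorescence. Bidirectional fit versus DMSO.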

[3] = APR_HepG2_MitoticArrest_72hr: Apredica 72-hour HepG2 Assay for Mitotic Arrest (AID 2282918); settings: high-content imaging, actives raise or lower the signal
In short: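 Mitotic arrest in HepG2 is scored from phospho-histone H3 staining after 72 hr dosing across 0.39–200 uM, with DMSO at 0.5% v/v. Nuclei are identified by Hoechst 33342 and fluorescence intensity is quantified per cell.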

[4] = APR_HepG2_MicrotubuleCSK_72hr: Apredica 72-hour HepG2 Assay for Microtubule CSK Stabilty (AID 2282919); settings: HepG2 microtubule cytoskeleton, high-content imaging, actives raise or lower the signal
In short: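 Ten-point dosing (0.39–200 uM, 0.5% DMSO) of HepG2 for 72 hr, with taxol as the cytoskeletal positive control. The cells were formaldehyde-fixed and then stained with alpha-tubulin/Cy5 and Hoechst. Imaging at 20x used a −2 um Z offset for tubulin.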

[5] = APR_HepG2_P-H2AX_24hr: Apredica 24-hour HepG2 Assay for H2AX Phosphorylation (AID 2282920); settings: high-content imaging, actives raise or lower the signal
In short: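 Signal comes from a FITC-labeled secondary detecting phospho-histone H2A.x in fixed HepG2 cells, quantified by automated imaging at 20x. Dosing ran 24 hr across 0.39–200 uM with 0.5% v/v DMSO.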

[6] = APR_HepG2_StressKinase_72hr: Apredica 72-hour HepG2 Assay for Stress Kinase (AID 2282921); settings: HepG2 stress kinase (phospho-c-Jun) imaging, actives raise or lower the signal
In short: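 Stress kinase signal reflects nuclear phospho-c-Jun staining in fixed, permeabilized cells exposed 72 h to compound at 0.39–200 uM; DMSO-normalized, fitted for increases or decreases.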

[7] = APR_HepG2_StressKinase_24hr: Apredica 24-hour HepG2 Assay for Stress Kinase (AID 2282922); settings: HepG2 stress kinase (phospho-c-Jun) imaging, actives raise or lower the signal
In short: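 After 24 hr compound treatment (up to 200 uM, final DMSO 0.5% v/v), HepG2 cells are fixed and multiplex-labeled; phospho-c-Jun intensity is captured by high-content fluorescence imaging and analyzed relative to DMSO.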

[8] = APR_HepG2_p53Act_72hr: Apredica 72-hour HepG2 Assay for p53 Activation (AID 2282923); settings: high-content imaging, actives raise or lower the signal;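 note: average cellular p53 protein immunofluorescence intensity in HepG2 cells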
In short: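 Fixed-cell p53 staining (sheep primary, Cy5 secondary) measured by fluorescence imaging following 72 hr treatment at 0.39–200 uM in 0.5% DMSO; DMSO served as negative control and baseline.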

[9] = APR_HepG2_MitoMass_72hr: Apredica 72-hour HepG2 Assay for Mitochondrial Mass (AID 2282924); settings: high-content imaging, actives raise or lower the signal;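 note: MitoTracker Red CMXRos stain intensity per cell imaged as mitochondrial mass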
In short: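 Steps: treat HepG2 72 hr (0.39–200 uM, duplicate wells); load MitoTracker Red CMXRos, 250 nM, 30 min; fix with 3.7% formaldehyde, permeabilise with 0.5% Triton X-100; capture images, nuclei via Hoechst 33342; fit bidirectionally against DMSO.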

[10] = APR_HepG2_NuclearSize_72hr: Apredica 72-hour HepG2 Assay for Nuclear Size (AID 2282925); settings: high-content imaging, actives raise or lower the signal
In short: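 Compounds (0.39–200 uM, final DMSO 0.5%) were applied to HepG2 for 72 hr. Cells were then formaldehyde-fixed, permeabilized and labelled with Hoechst 33342. Nuclear diameter was quantified from six images per well.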

Measured: AC50

COC(=O)c1ccccc1N
inactive: all assays above

C[C@]12C=CC3=C4CCC(=O)C=C4CC[C@H]3[C@@H]1CC[C@@H]2O
active: [3] 20.8 µM
not listed: [8]
inactive: all other assays above

OCCCBr
inactive: all assays above

O=[N+]([O-])c1ccc(Oc2ccc(Cl)cc2Cl)cc1
active: [3] 71 µM
inactive: all other assays above

COC(=O)Nc1nc2ccccc2[nH]1
active: [1] 5.9 µM | [5] 5.54 µM | [6] 6.75 µM | [7] 36.3 µM | [8] 2.8 µM | [9] 5.43 µM | [10] 9.08 µM
inactive: [2] | [4]

c1ccc(NNc2ccccc2)cc1
active: [1] 100 µM | [3] 100 µM | [8] 98.9 µM | [9] 150 µM
inactive: all other assays above

Cc1cc(N=Nc2ccccc2C)ccc1N
active: [5] 100 µM | [7] 100 µM | [8] 2.34 µM | [10] 56.3 µM
not listed: [3]
inactive: all other assays above

CN(C)c1ccc(C(=O)c2ccc(N(C)C)cc2)cc1
inactive: [2] | [4]
active: [1] 15.4 µM | [3] 16.5 µM | [5] 26.7 µM | [6] 9.87 µM | [7] 14 µM | [8] 0.292 µM | [9] 0.855 µM | [10] 1.91 µM

Nc1cc(Cl)cc(C(=O)O)c1Cl
inactive: all assays above

O=C1CCCO1
inactive: all assays above

OCCCl
inactive: all assays above

Nc1ccc([N+](=O)[O-])cc1
inactive: all assays above

CCCCOC(=O)c1ccccc1C(=O)OCc1ccccc1
active: [8] 98.9 µM
inactive: all other assays above

O=Cc1ccco1
inactive: all assays above

CCCSC(=O)N(CCC)CCC
inactive: all assays above

CCCCC(CC)COC(=O)c1ccc(C(=O)OCC(CC)CCCC)c(C(=O)OCC(CC)CCCC)c1 (stereo not given)
inactive: all assays above

O=C(Nc1ccccc1)c1ccccc1I
not listed: [8]
inactive: all other assays above

Clc1ccccc1Cl
not listed: [8]
inactive: all other assays above

CC(C)(C)OOC(C)(C)CCC(C)(C)OOC(C)(C)C
active: [2] 52.8 µM | [3] 54.8 µM
inactive: all other assays above
